According to ChEMBL document CHEMBL3988442, “University of Dundee, Small-Polar-MMV Screening Library” (2021):
In all, about 48,000 compounds went through this assay and about 13,000 (27%) showed an effect of 50% or more. The list shows a part of the results.

system: Wolbachia pipientis; test: Anti-Wolbachia Cell-Based Screen; assay type: functional; set-up: scale not given: in the data most compounds retested in dose-response had high values; settings: 5 µM

Structure (SMILES)	Percent Effect [%]
O=c1nc(SCc2cccnc2)c2c(n1CCO)CCCC2	8.765
CN(Cc1ccc2c(c1)OCO2)Cc1nc2c(cnn2C)c(=O)[nH]1	5.823
CC(=O)NCCNC(=O)NCCCc1cccc(F)c1	-6.354
COc1ncc(CN2C[C@@H]3C[C@@H](O)CN3C[C@@H]2Cc2ccccc2)cn1	106.8
Cc1nc(-c2c(-c3ccccc3)ncn2CCCN2CCOCC2)c[nH]1	-4.456
COCCN1CCN(CC(=O)N(C)Cc2ccsc2)CC1C (centres undefined)	9.964
CN1CC(=O)N(c2ccsc2)CC12CCN(C(=O)c1ccccc1)C2.O=C(O)C(F)(F)F (centres undefined)	8.898
Cc1noc(C2CCCN(C(=O)c3cncc(Br)c3)C2)n1 (centres undefined)	-3.695
COc1ccc(C(=O)Nc2ccccc2-c2ccc(=O)n(C)n2)cc1	17.03
CCCn1ncc(C(=O)N2CCN(C3Cc4ccccc4C3)CC2)c1C	1.653
Cc1nc(CNC(=O)NCC(O)c2ccc(F)cc2F)cs1 (centres undefined)	-3.131
NC(=O)c1csc(N2CCCC(c3n[nH]c(=O)n3-c3ccccc3)C2)n1 (centres undefined)	-8.892
CCN1CC(C)(C)CN(C(=O)CCc2ccccc2)CC1=O	98.77
CC(C)c1nnc2n1CCN(C(=O)c1cc3cc(F)ccc3[nH]1)C2	98.88
Cc1cnc(N2CCCC3(CCOCC3)C2)nc1	109.2
CN(C)C(=O)c1ccc2c(c1)N(C)C(CC(=O)NCc1ccno1)CO2 (centres undefined)	-14.39
CS(=O)(=O)c1cccc(C(=O)NCc2nc3cc(F)ccc3[nH]2)c1	93.8
NC1C=C(C(F)(F)F)NC=C1c1ccc(Cl)cc1 (centres undefined)	102.6
COCCOC1CCN(C(C(=O)O)c2ccc(F)c(Cl)c2)CC1 (centres undefined)	111
O=C(CC1CCCC1)N1C[C@@H]2CN(Cc3ccoc3)CCO[C@@H]2C1	-9.792
NC(=O)C(NC1CCN(CC2CCCCC2)CC1)c1ccc(F)cc1 (centres undefined)	3.018
CCN(C(=O)CN1CCCC1c1ccc(OC)cc1)c1ccccc1C (centres undefined)	3.108
c1ccc(C(c2ccccc2)N2CCN(CCn3cncn3)CC2)cc1	0.8212
CC(=O)N1CCN(C(=O)CNc2cccc(OC(F)F)c2C)CC1	-4.859
CCOCCN1CCN(CC(=O)N2CCCC2)CC1CC (centres undefined)	98.08
CCNC(=O)CN(CC)C(=O)c1cc(-c2cccc(Cl)c2)no1	-7.468

Structure (SMILES)	Percent Effect [%]
CNc1nccnc1C1CN(Cc2ccc3[nH]ccc3c2)CCO1 (centres undefined)	136.6
CCn1ccnc1CN1CCCC1c1c(C)nn(C)c1OC (centres undefined)	-25.16
C=Cc1ccc(C(=O)NC2CCCc3nc(N(C)C)ncc32)cc1 (centres undefined)	4.134
CN(C)CC(=O)N1CCOC2(CCCN(c3ncccc3F)C2)C1.O=C(O)C(F)(F)F.O=C(O)C(F)(F)F (centres undefined)	6.33
C/C=C(/C)C(=O)NS(=O)(=O)c1ccc(C(F)(F)F)cn1	4.736
Cc1nccn1C1CCCN(C(=O)COCC(F)(F)F)C1 (centres undefined)	9.036
Cc1cc(C(=O)N2CCc3[nH]cnc3C2C(=O)O)c(-c2ccccc2)o1 (centres undefined)	-20.72
CN(Cc1cnn(C)c1)C(=O)CN1CCCC(Cn2cncn2)C1 (centres undefined)	99.58
CCN1CCN(C2CCN(Cc3ncc(C(C)(C)C)o3)CC2)C1=O	-2.934
CCN1CCN(S(=O)(=O)c2c[nH]c(C(C)C)n2)c2ccccc21	-17.2
COc1ccc(Cl)cc1CS(=O)(=O)Cc1noc(C)n1	18.18
CCN(CC)C(=O)c1ccc(-c2ccsc2)nc1C	7.441
CS(=O)(=O)CCOCCNc1cncc(Br)c1	-7.579
Cc1cn2c(CN(C)C(=O)c3cccnc3O)c(C)nc2s1	1.222
O=C(NCCNc1ncccn1)c1ccc(OCc2ccccc2)nc1	-6.041
CCn1cc(C(=O)N2CCCC3(CCC(=O)N(CCC(C)C)C3)C2)cn1 (centres undefined)	12.9
COc1c(C2CCCN2C(=O)c2cc(C)on2)c(C)nn1C (centres undefined)	99.28
CN1CCN(S(=O)(=O)c2cccc(C#N)c2)c2ccc(F)cc21	4.028
CC(C)CNC(=O)c1ccc(NC(=O)NCC2CC2)cc1Cl	-12.02
CCS(=O)(=O)N1CCCC(c2nc3ccccc3n2C(C)C)C1 (centres undefined)	-13.43
Cc1noc(C)c1CNC(C(=O)N1CCOCC1)C(C)C (centres undefined)	6.768
CC(=O)N1CC(c2ncn(C(C)C)n2)c2cc(C(=O)NC3CC3)ccc21 (centres undefined)	-21.86
CC(C)(C)c1cc(CN2CC[C@@H](NC(=O)c3cccnc3)[C@H](O)C2)n[nH]1	-14.75
Cc1cc(C(=O)N2CCC(O)(Cn3c(C)cc4ccncc43)CC2)on1	79.54
Cc1cc(C)n(CCC(=O)N2CCCCC2c2nccs2)n1 (centres undefined)	97.13
CC(=O)N(Cc1ncc(C(C)C)o1)C1CCN(Cc2ncc[nH]2)C1 (centres undefined)	11.04

Structure (SMILES)	Percent Effect [%]
Cc1ccc(N2CCCC3(CCCC(=O)N3)C2)nn1.O=C(O)C(F)(F)F (centres undefined)	-15.09
Cc1cccc(N2CC[C@@H]3CN(Cc4csc(C)n4)CCO[C@@H]3C2)n1.O=C(O)C(F)(F)F.O=C(O)C(F)(F)F	-4.327
CCOc1ccc(NC(=O)C2OC(c3cccs3)=NN2C(C)=O)cc1 (centres undefined)	122.8
COc1ncnc(N)c1CNCCc1ccc(-n2cccn2)cc1	93.72
O=C(c1cnccn1)N1CCc2onc(CN3CCCC3)c2C1	10.5
C[C@@H]1CN(CC(C)(C)N2CCCCC2)CC[C@@]1(O)C1CC1	22.77
CC1CN(Cc2cccc(C#N)c2)CCN1c1ccc2nncn2n1 (centres undefined)	-2.779
Cc1ccc(C(=O)N2C[C@@H]3C[C@@H](c4nnc(C5CC5)o4)O[C@@H]3C2)s1	-0.8808
COc1ccc(N2CCC(NCc3csc(C(C)C)n3)CC2)cc1	-0.6873
Cc1nc(C(NC(=O)c2cc(C(C)C)[nH]n2)c2ccccc2)n[nH]1 (centres undefined)	-6.911
CC(Cn1ccnc1)NC(=O)N1CCN(Cc2cccnc2)CC1 (centres undefined)	-2.682
Fc1ccc(-c2ccc(CNC3CCc4ncnn4C3)o2)cc1 (centres undefined)	-0.7899
O=C(O)c1cc2n(n1)CCCN(C(=O)CCc1c[nH]c3ccccc13)C2	-8.48
CC(C)[C@H]1CN(c2cnccn2)C[C@@H]1NC(=O)C1(C#N)CCOCC1	90.9
Cc1nc(C2CCCN2CC(=O)NCCc2ccsc2)no1 (centres undefined)	-6.143
Cc1cccc(CN2C(=O)CCC23CCN(C(=O)c2ccco2)CC3)n1.O=C(O)C(F)(F)F	108.9
CCCC1C=CCN1C(=O)c1cc(COc2ccccc2)[nH]n1 (centres undefined)	130
CCN(CC1CCOC1)C(=O)c1ccc(COc2ccccc2C#N)o1 (centres undefined)	0.9785
CC(C)CN1CCC(C(=O)NCCNC(=O)c2ccco2)CC1	-4.338
COc1ccc(S(=O)(=O)N2C[C@H](OC)[C@]3(CCCO3)C2)cc1	124.9
Cc1ccc(CCc2nc(C3CCOC3)no2)o1 (centres undefined)	90.49
CC1=C[C@@H](CN2CCCC2)[C@H](C(C)C)C[C@H]1Cc1nnc(C)o1	-4.134
COCCn1ccc2c(C(=O)Nc3nc4c(s3)CCC4)cccc21	149.9
CNC(=O)C(C)S(=O)(=O)Cc1csc(-c2cccs2)n1 (centres undefined)	-15.96
CN1CCN(Cc2cccnc2)C2(CCN(Cc3ccoc3)C2)C1=O.O=C(O)C(F)(F)F.O=C(O)C(F)(F)F.O=C(O)C(F)(F)F (centres undefined)	-11.48
COCCS(=O)(=O)NCC(C)c1cccc(C)c1 (centres undefined)	-6.365

Structure (SMILES)	Percent Effect [%]
CCOCCCNC(=O)c1nn(CC)cc1Cl	13.91
O=S(=O)(N1CCCC1)N(Cc1ccccc1)CC1CCCO1 (centres undefined)	124.5
COc1ccc(CN2CCC(O)(CN3CCCCC3)C2)c(C)c1 (centres undefined)	1.46
Cc1cc(NCCO)nc(N2CCC(Cc3ccccc3)CC2)c1C#N.O=C(O)C(=O)O	-4.494
CCc1[nH]ncc1C(=O)N1CCN(c2nc(C)cc(OC)n2)CC1	-4.996
CC(C)CN(C(=O)COc1ccc(C(N)=O)cc1)C1CCN(C)CC1	-11.28
Cc1cnc(C(=O)N2CCc3c(nc(-c4ccncc4)[nH]c3=O)C2)cn1	-3.986
COCC(Nc1ncnc2sc(C(=O)O)c(C)c12)c1ccnn1C (centres undefined)	6.074
O=C(NCCC1CCCCO1)c1coc(COc2ccc(F)cc2)n1 (centres undefined)	-18.68
Cc1n[nH]c(C)c1NC(=O)CCc1cccc(C2CCCN(C)C2)n1 (centres undefined)	122.5
Cc1ccc(N2CCC3(CC2)CCN(C2CCOC2)CC3)nn1.O=C(O)C(F)(F)F (centres undefined)	-7.269
CC(C)c1nc(CN(C)CC2CCN(CCO)CC2)no1	-11.77
O=C(O)C(F)(F)F.O=C(O)C(F)(F)F.c1cc(CN2CCc3ncnc(C4CCOC4)c3CC2)ccn1 (centres undefined)	0.007603
Cc1cnn(C2CCN(Cc3ccccc3)C2)c1N (centres undefined)	-3.11
Cc1cc(C(=O)N2CCCC3(COCCN(CCN(C)C)C3)C2)no1.O=C(O)C(F)(F)F.O=C(O)C(F)(F)F (centres undefined)	-4.031
CC(c1nc(C2CC2)no1)N1CCN(Cc2ccc(C#N)cc2)CC1 (centres undefined)	26.07
CNC(=O)[C@@H]1C[C@@H](N)CN1C1CCN(c2ccccc2F)CC1	-6.416
CN(C(=O)c1ccncc1Cl)c1ccccc1S(C)(=O)=O	-0.2522
Cc1ccc2c(c1)C(N(C)C)CC21CCN(CCO)CC1.O=C(O)C(F)(F)F.O=C(O)C(F)(F)F (centres undefined)	1.059
Cc1ccc2nc(C(=O)N3CCC(CCn4cccn4)CC3)cn2c1	-8.837
CN(C)CC(=O)N1Cc2nnn(C)c2C(COCC2CC2)C1 (centres undefined)	-6.376
Cc1ccc(Cn2ccc(NS(C)(=O)=O)n2)cc1	-11.54
CN(C)CCn1nc(C2CCN(S(=O)(=O)N(C)C)C2)c2cccnc21 (centres undefined)	111.8
CC(O)CN1CCC(CN(C)Cc2cc(C#N)ccc2F)CC1 (centres undefined)	-5.082
COCCC(=O)N1C[C@H]2CC[C@@H]1CN(C1Cc3ccccc3C1)C2	12.41
CCN1CC(CN(C)Cc2nc(-c3cccc(C)c3)oc2C)CC1=O (centres undefined)	105.1
